Compounds with a hit are over-represented: about 32% of the library has one in this group of screens.
CYP2C9 activ – CYP2C9 (human) activation. P11712. recombinant CYP2C9, luciferin-H conversion, luminescence; hits give high values; factor 1 = untreated enzyme, 0 = blocked. activation factor at 5 µM. actives 1.4% (n = 96,000). AID 1024;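 active = activation factor of 2 or more for CYP2C9 at a 5 µM dose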;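 also: 0 = sulfaphenazole-blocked wells and 1 = vehicle-only wells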
Target sequence (P11712 whole entry, looked up): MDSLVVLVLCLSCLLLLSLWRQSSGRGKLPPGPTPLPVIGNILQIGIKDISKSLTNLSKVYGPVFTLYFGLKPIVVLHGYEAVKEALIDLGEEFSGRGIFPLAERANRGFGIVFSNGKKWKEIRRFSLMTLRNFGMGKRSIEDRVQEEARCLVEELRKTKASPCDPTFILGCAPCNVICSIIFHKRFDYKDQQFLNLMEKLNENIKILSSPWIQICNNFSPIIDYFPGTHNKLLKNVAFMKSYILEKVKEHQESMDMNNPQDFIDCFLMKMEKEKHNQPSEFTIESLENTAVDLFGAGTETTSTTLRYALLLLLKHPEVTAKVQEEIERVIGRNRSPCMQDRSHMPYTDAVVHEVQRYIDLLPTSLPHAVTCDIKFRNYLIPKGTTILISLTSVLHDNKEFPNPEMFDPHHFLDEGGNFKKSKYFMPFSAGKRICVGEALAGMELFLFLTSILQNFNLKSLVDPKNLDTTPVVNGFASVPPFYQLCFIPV
CYP2C19 inh – inhibitors of human CYP2C19 | AID 778 | actives 21% (n = 96,000) | inhibition, % at 5 µM | P33261 | CYP2C19 Supersomes, luciferin-H EGE luminescence, 30 min;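 active = CYP2C19 inhibition above a set limit at 5 µM in the primary screen, cut at about 50% in these data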;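 also: plate controls were negative control wells for no effect and 2.5 mM tranylcypromine positive control for full effect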
PostGolgi yeast – growth inhibition of a yeast mutant, post-Golgi transport screen. post-Golgi transport phenotypic cell assay. inhibition, % at 10 µM. actives 0.9% (n = 98,000);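 also: yeast cells grown in 1536-well plates; yeast grown about 18 h at 30C before absorbance read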
PostGolgi ctrl – yeast control strain growth, post-Golgi counter-screen; efflux-deficient yeast background strain, growth absorbance A615, 16 h; inhibition, % at 10 µM; actives 5% (n = 98,000); AID 738
CYP2C9 inhib – inhibitors of human CYP2C9 | CYP2C9 Supersomes, luciferin-H conversion, luminescence | inhibition, % at 5 µM | actives 20% (n = 96,000);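 active = blocking of liver enzyme CYP2C9 beyond about 50% at 5 µM, limit read from the data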
CYP2C19 act – increases human CYP2C19 enzyme activity. P33261. recombinant CYP2C19, luciferin-H EGE luminescence; hits give high values; 0 = fully inhibited enzyme, 1 = untreated enzyme. activation factor at 5 µM. 96,000 tested, under 10 active;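 active = activation factor of at least 2 at 5 µM in the primary screen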;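 also: 0 = wells with 2.5 mM tranylcypromine and 1 = vehicle-only wells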
The depositor's hits bear a star; . = no result given. Rule as the data show it, unless noted: active = inhibition above about 30%; inactive = the rest.

SMILES	CYP2C9 activ	CYP2C19 inh	PostGolgi yeast	PostGolgi ctrl	CYP2C9 inhib	CYP2C19 act
CCCCC(=O)Nc1ccc(C(=O)NN2C(=O)c3ccccc3C2=O)cc1	0.7	6.1	-6.4	-8.1	29.2	0.9
COc1ccc(Cl)cc1C(=O)N1CCN=C1SC	0.8	35.7	7.5	17.7	21.7	0.6
Cc1nnc(NCc2ccncc2)c2ccccc12	0.9	16.6	27.0	0.0	12.5	0.8
CCOC(=O)Oc1ccc2oc(C)c(C(=O)OCCOC)c2c1	1	15.4	2.4	3.6	-0.8	0.8
CC(CC(C)C(=O)N1CCOCCN(C(=O)C(C)CC(C)C(=O)O)CCOCC1)C(=O)O (stereo unspecified)	1	6.1	-1.3	25.6	2.5	0.9
Cc1sc(NC(=O)CSc2nnc(-c3ccc(F)cc3)o2)c(C#N)c1C	0.3	70.2*	-2.5	4.8	72.2*	0.3
COC(=O)CSc1nnnn1-c1ccccc1	1	55.6*	-7.8	-2.3	1.7	0.4
Cc1cc(C)cc(Oc2ncnc3c2ncn3Cc2c(Cl)cccc2Cl)c1	1.4	28.1	-1.0	34.1*	-41.9	0.7
COC(=O)c1[nH]c(=O)c2ccccc2c1OCc1ccccc1	0.9	20.3	-1.1	6.5	10.4	0.8
O=C(NCCCN1CCOCC1)c1cc(-c2ccc3c(c2)OCO3)nc2ccccc12	0.5	12.2	-1.7	-0.1	54.3*	0.9
O=C(c1nc(-c2ccccc2)n(-c2ccccc2)n1)N1CCN(S(=O)(=O)c2ccccc2)CC1	0.3	11.7	13.7	8.0	65.7*	0.9
CC(C)c1nc2sc3c(c2c(=O)o1)CCCC3	0.3	50.8*	-9.3	14.3	65.8*	0.5
Cc1ccnc(SCC(=O)Nc2sc3c(c2C#N)CCCC3)n1	0.8	5.1	0.1	6.7	22.6	0.9
CCC(=O)N(Cc1cc2cc(OC)ccc2[nH]c1=O)c1ccc(C)cc1C	0.5	33.0	-8.0	5.5	54.9*	0.7
O=S(=O)(Nc1ccc(S(=O)(=O)Nc2ccccc2)cc1)c1ccccc1	0.1	28.2	13.8	-1.5	89.0*	0.7
O=C(NC1CCCC1)c1ccc2nc(-c3ccco3)c(-c3ccco3)nc2c1	0.4	22.1	-2.7	8.0	58.7*	0.8
CC(=O)N1CCN(c2ccccc2NC(=O)c2cc(Br)ccc2Cl)CC1	0.4	36.1	-0.2	16.9	59.2*	0.6
Cc1ccc(NC2CC(=O)N(Cc3ccccc3)C2=O)cc1 (stereo unspecified)	1.5	67.9*	21.5	6.2	-45.6	0.3
Cc1cc(S(=O)(=O)N(Cc2ccc3c(c2)OCO3)CC2CCCO2)ccc1-n1cnnn1 (stereo unspecified)	0.3	94.8*	1.0	0.3	69.2*	0.1
CSc1ccccc1NC(=O)c1ccco1	1	-4.4	6.1	8.7	2.5	1
CCn1nc(C(=O)Nc2cccc3ccccc23)c(Cl)c1Cl	0.9	35.4	5.1	3.6	12.5	0.6
O=C(c1ccc(NS(=O)(=O)c2cccs2)cc1)N1CCCCC1	.	.	-1.6	-0.4	.	.
CCCOC(=O)C1[C@H]2C(=O)N(CC3CCCO3)C[C@]23C=C[C@H]1O3 (stereo partly specified)	1	-8.9	8.4	9.0	-4.2	1.1
Cc1cccc2sc(NC(=O)CN(C)S(=O)(=O)c3cccs3)nc12	0.4	94.2*	-2.7	23.0	58.9*	0.1
COc1ccc(NC(=O)CN2CCC(C)CC2)c([N+](=O)[O-])c1	0.5	64.8*	7.7	3.2	53.7*	0.4
SMILES	CYP2C9 activ	CYP2C19 inh	PostGolgi yeast	PostGolgi ctrl	CYP2C9 inhib	CYP2C19 act
COc1cccc(-n2ccnc2SCC(=O)Nc2nccs2)c1	0.5	59.2*	-5.0	7.5	45.3	0.4
O=C(CSc1nnc(-c2cccnc2)n1Cc1ccco1)c1ccccc1	0.8	24.4	10.3	11.3	19.1	0.8
CCn1nnnc1SCC(=O)Nc1nc(-c2cccs2)cs1	.	.	-5.3	4.1	.	.
COc1ccc(-n2nc3c(c2NC(=O)C24CC5CC(CC(C5)C2)C4)CS(=O)C3)cc1 (stereo unspecified)	2.4*	-14.9	-4.4	-1.2	-144.3	1.1
COC(=O)c1cc2sc(Cl)cc2n1CC(=O)NCCC(C)C	1.1	16.2	-3.0	5.8	-7.4	0.8
CCOC(=O)c1[nH]c2ccc(F)cc2c1NC(=O)CN1CCN(C/C=C/c2ccccc2)CC1	0.4	52.3*	-2.9	12.3	58.7*	0.5
O=C(COC(=O)C1c2ccccc2Oc2ccccc21)Nc1ccc2c(c1)OCO2	0.4	18.6	5.3	20.0	58.1*	0.8
COc1ccc(CNC(=O)C2CSC(c3ccc(OC)cc3)N2C(C)=O)cc1 (stereo unspecified)	0.6	21.4	-4.2	0.5	35.4	0.8
CCN(CC)C(=O)CSc1nc2ccccc2c(=O)n1CCC(=O)NCc1ccc(F)cc1	0.1	57.0*	0.9	2.0	91.6*	0.4
O=C(NCC1CCCO1)c1ccccc1-c1nc(-c2ccc(Cl)cc2)no1 (stereo unspecified)	0.8	9.9	5.0	1.5	19.4	0.9
COC(=O)C(CC(C)C)Oc1ccc2c(C)cc(=O)oc2c1 (stereo unspecified)	0.4	19.8	-2.9	-4.9	64.7*	0.8
Cn1c2ccccc2c2cc(C(=O)NNS(=O)(=O)c3ccc(F)cc3)sc21	0.6	-3.3	14.9	55.2*	43.8	1
CCOC(=O)c1sc(NC(=O)CSc2nc(C)cc(C)c2C#N)c(C#N)c1C	0.9	-11.4	2.0	4.2	12.1	1.1
CCC(c1nnnn1Cc1cccs1)N1CCN(c2nc3ccccc3s2)CC1 (stereo unspecified)	0.6	41.0	10.0	31.6*	42.2	0.6
N#CCCN(Cc1cccnc1)S(=O)(=O)c1ccc(S(=O)(=O)NC2CCCCC2)cc1	0.6	59.1*	-2.8	3.5	40.4	0.4
CCOC(=O)C1CCN(S(=O)(=O)c2cccc(-c3cn4cc(Cl)ccc4n3)c2)CC1	0.3	76.3*	-4.5	7.2	67.4*	0.2
CCCS(=O)(=O)N1CCN(C(=O)COc2ccc(-c3ccccc3)cc2)CC1	.	.	10.7	3.0	.	.
COc1cccc(N=c2oc3c(C)ncc(CO)c3cc2C(=O)Nc2ccccc2OC)c1	0.2	21.7	0.5	7.7	76.9*	0.8
COc1ccc(OCCSc2nnc(-c3ccoc3C)n2C)cc1	0.3	74.2*	-13.8	5.0	72.4*	0.3
CC(C)Cn1c(SCC#N)nc2ccccc2c1=O	0.7	23.2	-2.2	10.7	28.0	0.8
CC(=O)NCC(=O)N(C)C(C(=O)Nc1ccc(C(C)C)cc1)c1ccccc1 (stereo unspecified)	0.9	-4.8	0.5	-10.0	5.6	1
Cc1[nH]c2ccccc2c1C(=O)CN1CCSCC1	0.6	77.1*	-1.8	3.5	35.4	0.2
Cc1cc(Br)cc(C)c1OCCCCN(C)C	1	19.6	-7.8	2.6	4.8	0.8

Compound activity (PubChem)
